Apoferritin bind – binds horse apoferritin like a general anesthetic | P02791 | apoferritin/1-aminoanthracene competitive binding, fluorescence | 350,000 tested, 0.074% active | Potency, µM (doses to about 77.5 µM), hits mostly inhibitors; also: nearly all actives have a fitted effect of over 20% in size
Target sequence (P02791 2-175 limits assumed): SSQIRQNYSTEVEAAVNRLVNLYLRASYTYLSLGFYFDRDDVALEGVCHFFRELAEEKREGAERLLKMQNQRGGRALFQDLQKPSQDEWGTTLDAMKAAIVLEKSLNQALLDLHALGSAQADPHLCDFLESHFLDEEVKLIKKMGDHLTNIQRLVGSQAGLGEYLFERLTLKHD
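Horse-spleen apoferritin (10 uM) in 50% saturated 1-aminoanthracene in PBS was incubated 10 min at room temperature with compound. Fluorescence (ex 380, em 535 nm) was normalized to free and bound 1-AMA, with concentration-response fitted by a four-parameter Hill equation.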
BRCA1 expr act – increases BRCA1 expression | 380,000 tested, 1.1% active | Potency, µM (series often up to 46.1 µM), usual class: activators | MCF7-BRCA1-FFLuc reporter, luminescence, 48 h; response scale: scaled: vehicle 0%, 10 µM genistein 100% | AID 624202; also: nearly all actives have a fitted effect of over 80% in size
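MCF7-BRCA1-FFLuc cells, 2000/well in phenol-red-free MEM, attached 2 h then treated 48 h at 37 C. Luciferase luminescence read 15 min after reagent; normalized to genistein maximum activation (10microM) and DMSO, concentration-response fitted.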
a7 integrin act – integrin-mediated muscular dystrophy alleviation activation. alpha7betagal myoblasts, beta-gal FDG fluorescence, 48 h. Potency, µM (highest dose often 38.3 µM), most hits filed as activators. 350,000 tested, 0.064% active. AID 624291; also: nearly all actives have a fitted effect of over 60% in size
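Alpha7betagal+/- myoblasts (passage 13) were plated 16-24 hr, then exposed to compounds (1:260 dilution of DMSO stock) for 48 hours at 37C. After MPER lysis, β-galactosidase reporter activity was read as FDG fluorescence (ex 480/em 540) after 30 minutes.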
IL2 activator – activators of IL-2; IL-2 activation reporter assay, cell-based qHTS; stimulated with anti-CD3/CD4/CD28 beads; in transgenic mouse T cells; activation, % (series mostly up to about 46 µM); 360,000 tested, 0.065% active; AID 652025; in the data active = activation above about 50%; inconclusive = mostly about 30% to 49%
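Unstimulated transgenic mouse T cells preincubated 60 min with compound, then stimulated with anti-CD3/anti-CD4-coated beads plus anti-CD28 for 18 h at 37 degrees C. IL-2 response read as EGFP and DsRed fluorescence by plate cytometry.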
PKM2 activator – increases activity of human pyruvate kinase M2; P14618; purified PKM2, Kinase-Glo ATP luminescence, activation; response scale: 0% is enzyme alone, no compound; Potency, µM (highest dose often 57.5 µM), actives largely listed as activators; 260,000 tested, 0.34% active; AID 1631; also: nearly all actives have a fitted effect of over 55% in size
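ATP formation by purified human PK-M2, quantified via coupled luciferase luminescence after 1 h at room temperature with 0.1 mM ADP and 0.5 mM PEP final.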
Numbers stand for hits; i = inactive; ? = inconclusive; nt = no result shown; [ ] = dose if it differs, or a comment. Hits are enriched below; roughly 1.3% of the tested compounds scored in any of these assays. Unless noted, calls follow the shape of the dose curve; as a rule, active = well fitted curve in the direction sought with a large enough effect; inconclusive = small, poorly fitted or top-dose-only effect, or another doubt; inactive = no such curve, though single readings can be large; an effect the other way counts as inactive or inconclusive.

SMILES	Apoferritin bind	BRCA1 expr act	a7 integrin act	IL2 activator	PKM2 activator
O=C(NCCCc1ccccc1)c1ccc([N+](=O)[O-])cc1Cl	i	10µM	i	i	i
O=C(O)c1ccc(N2C(=O)CC(SC(=NCc3ccc4c(c3)OCO4)Nc3ccccc3)C2=O)cc1 (stereo not given)	i	i	i	i	i
COC(=O)c1ccccc1NS(=O)(=O)c1ccc2c(c1)oc(=O)n2C	i	i	i	i	i
CCOC(=O)c1cn2nc(SCc3ccccc3)nc2nc1C	i	11µM	i	i	i[11.5 µM]
Cc1ccc(OC(=O)c2cccc(S(=O)(=O)N(C)C)c2)c(-n2nc3ccccc3n2)c1	i	?	i	i	i
CCOc1cccc(Nc2ccc([N+](=O)[O-])cn2)c1	?	i	i	i	i
Cc1ccc(C)c(NC(=S)NNC(=O)c2csc3c2CCCC3)c1	?	i	i	i	i
O=C(COc1ccc(Br)cc1)c1ccc2c(c1)CCCC2	?	i	i	i	i
Cc1ccc(O)c(NC(=S)NC(=O)CC(C)C)c1	i	12.6µM	i	i	i
O=S(=O)(NCCCO)c1ccc2c(c1)Cc1cc(S(=O)(=O)NCCCO)ccc1-2	i	i	i	i	13µM
Cc1cccc(NC(=O)CC(=O)Nc2cccc(C)c2)c1	i	i	?	i	nt
Cc1ccc(C)c(NC(=S)NNC(=O)c2csc3c2CCC(C)C3)c1 (stereo not given)	28µM	i	i	i	i
N#Cc1ccccc1NC(=O)CSc1nnc(-c2ccccc2)n1-c1ccccc1	i	i	i	i	i
O=C(NC(=S)NC1CCCCCC1)c1cncc(Br)c1	i	11.2µM	i	i	i
Clc1ccc2nc(CSc3ncn[nH]3)cn2c1	i	i	i	i	?
Cc1cccc(OCCSc2nc3c([nH]2)c(=N)ncn3Cc2ccccc2)c1	i	i	i	i	i
COc1cccc(C(=O)Nc2nnc(Cc3ccc(OC)c(OC)c3)s2)c1	i	i	i	i	i
C=CCSc1nn2c(=O)c3ccccc3nc2s1	i	2.82µM	?	i	i
COc1cccc(CC(=O)Nc2ccc(S(=O)(=O)Nc3nccs3)cc2)c1	nt	i	i	i	nt
Cc1cc(C)c(C(=O)CN2C(=O)NC3(CCCCC3)C2=O)cc1C	i	?	i	i	i
Cc1cc([N+](=O)[O-])ccc1NC(=O)/C=C/c1cccs1	i	5.6µM	i	i	i
COc1cc(OC)cc(-c2noc(-c3csc([C@@H]4C[C@H](O)[C@@H](CO)O4)n3)n2)c1	nt	10µM	nt	i	nt
Cn1ccnc1SCC(=O)Nc1ccc2nc(SCC(=O)NC3CC3)sc2c1	i	3.55µM	i	i	i
CCOC(=O)c1cnc(SCc2ccc(C)cc2)nc1N	i	7.08µM	i	i	i
CCC(=O)c1ccc(OCc2ccc(C#N)cc2)cc1	i	3.5µM	i	i	i
SMILES	Apoferritin bind	BRCA1 expr act	a7 integrin act	IL2 activator	PKM2 activator
COc1ccc(OCc2n[nH]c(=S)n2-c2ccc(C)cc2)cc1	i	i	i	i	i
CN(C)CCNc1ccc2nnn3c4ccc(O)cc4c(=O)c1c23	nt	i	i	i	nt
Cc1[nH]c2ccccc2c1/C=C/c1cc[n+](C)cc1	i	i	i	192	i
CN(C)c1ccc(/C=C/c2ccnc3ccc(-c4ccccc4)cc23)cc1	nt	i	nt	nt	nt
CC1CCC(NC(=O)N(CCCl)N=O)CC1 (stereo not given)	i	5.01µM	nt	i	nt
Cc1ccc(NC(=O)c2c(NC(=O)C(F)(F)F)sc3c2CCCCC3)cc1	i	nt	nt	nt	nt
O=C1CCCc2[nH]c(=O)c(C(=O)NCc3ccccc3)cc21	nt	i	nt	nt	nt
O=C(c1cc(COc2cccc(C(F)(F)F)c2)on1)N1C[C@H]2CC[C@H]1C2	?	12.6µM	i	i	i
